Data on 30 molecules can be found in PubChem BioAssay (NCATS).

Inconclusive results are not listed. The source made the active and inactive calls. Calls follow the shape of the dose curve; as a rule, active = well fitted cell-killing curve with a large enough effect; inconclusive = small, poorly fitted or top-dose-only effect, or effect the other way; inactive = no such curve, though single readings can be large or run the other way.
Potency is read from the fitted curve at half-maximal effect.

This test can be described thus: Quantitative High-Throughput drug screen in 47 multiple myeloma cell lines against the NCATS MIPE library collection: MMM1_PLB cell viability assay (AID 1918976). Also: nearly all actives have a fitted effect of over 35% in size. Conditions: MMM1 myeloma cells viability, CellTiter-Glo, 48 h; series mostly up to 45.8 µM; viability (% of control): at the top concentration. In a few lines:
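qHTS format: cells plated (500/well), pin-dosed with MIPE 4.0 compounds, kept 48 h at 37 °C. Readout was CellTiter-Glo luminescence, median RLU.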
`CC(C)=CCCC(C)=CCCC(C)=CCCC(C)=CCCC(C)=CCCC(C)=CCCC(C)=CCCC(C)=CCCC(C)=CCO`: the “viability (% of control)” value is 140% (inactive).

Consider `CCCCC[C@H](O)C=C[C@H]1[C@H](O)CC(=O)[C@H]1CCCCCCC(=O)O`, for which the Potency was 8.33 µM (active).

For the molecule `OC[C@H]1O[C@@H](O[C@H]2[C@@H](O)[C@@](O)(CO)O[C@@H]2CO)[C@H](O)[C@@H](O)[C@@H]1O`, the Potency was 3.72 µM (active).

Turning to `CCCCCCCCCCCCCCCC(=O)O[C@H]1[C@@H](O)[C@@H](O)[C@@H]([C@H](NC(=O)[C@@H]2C[C@@H](CCC)CN2C)[C@H](C)Cl)O[C@@H]1SC`, the Potency is 4.18 µM (active).

With `COc1ccc(CCC(=O)Nc2nc3ccc(Cl)cc3s2)cc1OC`, the Potency is 3.72 µM (active).

In the case of `CC(C)CNc1ccnc(NCc2csc(-c3ccccc3)n2)n1`, the Potency is 5.9 µM (active).

Turning to `NS(=O)(=O)c1cc(Cl)c(Cl)c(S(N)(=O)=O)c1`, the Potency is 18.7 µM (active).

In the case of `O=C(Nc1ncc(SCCN2CCCC2)s1)[C@]1(c2ccc(S(=O)(=O)C3CC3)cc2)C[C@@H]1C1CCCCC1`, the Potency is 14.8 µM (active).

Consider `COc1cc(F)c(C(C)C)cc1-c1ccc(C(F)(F)F)cc1CN1C(=O)O[C@H](c2cc(C(F)(F)F)cc(C(F)(F)F)c2)[C@@H]1C`, for which the Potency was 1.18 µM (active).

As for `CC(C)C[C@@H](C(=O)N[C@H](C(=O)OC1CCCC1)c1ccccc1)[C@H](O)C(=O)NO`, the Potency was 23.5 µM (active).

As to `CCCCC(C)(C)[C@H](O)C=C[C@H]1[C@H](O)CC(=O)[C@H]1CC=CCCCC(=O)O`, the Potency is 16.6 µM (active).

With `O=C(O)CCC=CCC[C@@H]1[C@H](N2CCCCC2)[C@@H](O)C[C@@H]1OCc1ccc(-c2ccccc2)cc1`, the “viability (% of control)” value was 128% (inactive).

In the case of `O=C(Nc1cccc(C(F)(F)F)c1)Nc1cc(S(=O)(=O)NC2CC2)ccc1-c1ccsc1`, the Potency is 18.7 µM (active).

`O[C@@H](COc1cccc2ncccc12)CN1CCN(C2c3ccccc3[C@@H]3[C@H](c4ccccc42)C3(F)F)CC1` (stereo not given in full): the Potency is 26.4 µM (active).

As to `CCN1C[C@H](C)n2c(c(O)c3c(=O)n(Cc4ccc(F)c(Cl)c4)nc(C(=O)NC)c32)C1=O`, the Potency is 2.64 µM (active).

With `CC(C)(O)CC(=O)NCCn1ccc2ncnc(Nc3ccc(Oc4cccc(C(F)(F)F)c4)c(Cl)c3)c21`, the Potency was 20.9 µM (active).

As for `CN1CC(=O)NC1=NC(=O)Nc1cccc(Cl)c1`, the Potency was 20.9 µM (active).

`C[C@@H]1CC=CC=CC=CC=C[C@@H](O[C@@H]2O[C@H](C)[C@@H](O)[C@H](N)[C@H]2O)C[C@@H]2O[C@](O)(C[C@@H](O)C[C@@H]3O[C@@H]3C=CC(=O)O1)C[C@H](O)[C@@H]2C(=O)O`: the Potency was 23.5 µM (active).

Regarding `N#CC(=C1Nc2ccccc2S1)c1ccnc(OCc2ccc(CN3CCOCC3)cc2)n1`, the Potency was 14.8 µM (active).

`CC1(C)[C@H]2CC[C@]3(C)[C@@H](C(=O)C=C4[C@@H]5C[C@@](C)(C(=O)O)CC[C@]5(C)CC[C@]43C)[C@@]2(C)CC[C@@H]1O`: the Potency is 3.72 µM (active).

For `CN(C)N=Nc1nc[nH]c1C(N)=O`, the Potency was 4.69 µM (active).

For the molecule `COc1ccc2cc1Oc1ccc(cc1)C[C@H]1c3cc(c(OC)cc3CCN1C)Oc1c(OC)c(OC)cc3c1[C@H](C2)N(C)CC3`, the Potency is 6.62 µM (active).

`COc1cc2c(cc1OC)[C@@H]1Cc3ccc(OC)c(OC)c3CN1CC2`: the Potency is 16.6 µM (active).

On to `O=C(Nc1cccc(Cl)c1)Nc1ncc(CCNc2ncnc3ccsc23)s1`, for which the Potency was 16.6 µM (active).

Turning to `COC1CCC(C(=O)c2ccc3nc4c(cc3c2)CCCO4)CC1` (stereo not given), the Potency is 2.64 µM (active).

On to `C=C1[C@H](n2cnc3c(=O)[nH]c(N)nc32)C[C@H](O)[C@H]1CO`, for which the Potency is 3.72 µM (active).

For the molecule `Cc1ccc(C2=Nc3ccc(Cl)cc3OC2)cc1`, the Potency was 18.7 µM (active).

`CC1(C)C(N(O)C(=O)Nc2ccc(Cl)cc2)N(c2ccc(Cl)cc2)C(=O)N1CC(=O)NN=CC=Cc1ccc([N+](=O)[O-])o1` (stereo not given): the Potency is 14.8 µM (active).

Take `NCC1CCC(C(=O)O)CC1` (stereo not given): the Potency is 0.0148 µM (active).

With `Fc1ccc(CNc2ncnc3ccc(F)cc23)cc1`, the Potency is 4.18 µM (active).
